Assay: growth modulation of vineyard yeast isolate – strain RM11-1a, OD600, basal, 24 h, primary screen (AID 1177);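 note: cultures grown under basal conditions with no added stressor; test concentration not given here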
Settings: S. cerevisiae RM11-1a growth, OD600, 24 h; higher = more signal, called active from +8 up or from −8 down

z-score, inactive:
[N-]=[N+]=NCc1ccccc1C[C@@]1(C(=O)N2CCOCC2)N=C(c2ccc(OCCCO)cc2)O[C@@H]1c1ccccc1CN=[N+]=[N-] 1.19, O=C(NCc1ccccc1)[C@]1(CCS(=O)(=O)c2ccccc2)N=C(c2ccc(OCCCO)cc2)O[C@@H]1c1ccccc1 1.91, O=C1c2ccccc2[C@@]2(Cc3ccccc3N(Cc3ccccc3)C2=O)[C@H](c2ccc(CO)cc2)N1C1CCCCC1 1.57, COc1ccc(C(O)C2C=CC3C(=O)N(C)C(=O)C3N2Nc2ccccc2)cc1OCc1ccccc1 (centres undefined) 1.17, CCCNC(=O)[C@@]1(c2ccc([N+](=O)[O-])cc2)CC(=O)N(CC23CC4CC(CC(C4)C2)C3)[C@@H]1c1ccc(CO)cc1 1.05, O=C1O[C@@H](c2ccccc2)[C@@H](c2ccccc2)N2[C@@H](c3ccc(O)cc3)[C@]3(C(=O)Nc4ccc(C#CC5(O)CCCCCC5)cc43)[C@@H](C(=O)N3CCCCCCC3)[C@H]12 0.141, CC(C)CNC(=O)[C@@H]1c2ccccc2C(=O)N(Cc2cc(C(F)(F)F)cc(C(F)(F)F)c2)[C@H]1c1ccc(CO)cc1 0.927, O=C1O[C@H](c2ccccc2)[C@H](c2ccccc2)N2[C@H]1[C@@H](C(=O)O)[C@]1(C(=O)Nc3ccc(C#CC4(O)CCCCCC4)cc31)[C@H]2c1ccc(OCCO)cc1 2.12, CCCC[C@@H]1C[C@H]1[C@@H](NC(=O)c1ccc(-c2ccccc2)cc1)c1ccc(-c2ccccc2)cc1 0.0066
